Compound activity (PubChem BioAssay)
C2C12 statin = suppressors of statin myotoxicity in C2C12 myotubes, primary screen, cell-based, single point, plate reader; hit rate 0.78% among 330,000; AID 602340, 2012; rescue of ATP level, % at 7.49 µM; C2C12 myotubes + simvastatin, ATP luminescence, 48 h; scaled: DMSO 0, geranylgeraniol control 100;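 active = mean ATP rescue above about 67%, or every replicate alone reaching that limit, limit read from the data, passing the limit was not always enough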;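 note: myotubes were challenged with 10 µM simvastatin during compound exposure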
F508del corr = F508del CFTR correction, initial screen, CFBE line, single point | CFBE cells, YFP halide quenching; stimulated with forskolin plus potentiator P3; % fluorescence drop versus neutral controls | activity (quench increase), % at 7.58 µM | hit rate 0.36% among 350,000 | AID 720511, 2013;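 active = mean added fluorescence quench of at least 8% versus neutral control, with both replicates also reaching 8%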;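 note: cells transiently co-express mutant CFTR-F508del with the halide-sensitive YFP; corrector assay measuring rescue of mutant channel to the surface after 24 h compound exposure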
PglD inh = C. jejuni PglD acetyltransferase inhibitors, primary screen, biochemical, DTNB colorimetric, single point; AID 602405, 2012; inhibition, % at 12.5 µM; hit rate 0.098% among 360,000; purified PglD enzyme, DTNB colorimetric CoA detection; in the data active = inhibition above about 16%, passing the limit was not always enough
ARNT TACC3 PPI = disruptors of ARNT/TACC3 protein interaction, primary screen, biochemical, AlphaScreen, single concentration; AID 623870, 2012; Transforming acidic coiled-coil-containing protein 3 (Homo sapiens), Q9Y6A5; hit rate 0.66% among 390,000; AlphaScreen His-ARNT PAS-B/GST-TACC3 binding, luminescence; TACC3 fragment carries E629A point mutation; inhibition, % at 9.99 µM;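 active = mean inhibition of replicates at least 50% and at least half of replicates each reaching 50%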;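 note: 0% = complete ARNT plus TACC3 wells and 100% = ARNT alone without TACC3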
* = called active by the depositor; / = no result shown. Rows were chosen to be rich in hits. Some 1.4% of all compounds tested hit in one or more screens of this group.

SMILES | C2C12 statin | F508del corr | PglD inh | ARNT TACC3 PPI
CN(Cc1nc2ccccc2[nH]1)Cc1nc(CC2CC2)no1 | -9.5 | -0.5 | / | 1.8
C[C@H](O)C#Cc1ccc2c(c1)O[C@H](CN(C)Cc1ccc(-c3ccccc3)cc1)[C@@H](C)CN([C@@H](C)CO)S2(=O)=O | -78.8 | -2.8 | 1.1 | 1.3
Nc1nc2n[nH]nc2c(=O)[nH]1 | 90.1* | -3.6 | 0.4 | 13.9
Cc1cc(C)n(CC(O)COc2cccc(OCC(O)Cn3nc(C)cc3C)c2)n1 (configuration not stated) | 91.0* | / | -2.4 | -1.7
COc1ccc(NC(=O)CSc2nccc(C)n2)cc1 | 112.7* | / | 0.9 | -6.1
Cc1ccc(-n2c(C)cc(/C=N/NC(N)=S)c2C)cc1 | / | / | / | -3.2
CC(=O)N1[C@@H](CO)[C@@H](c2ccccc2)[C@@H]1CN(CC1CCC1)C(=O)CN(C)C | -1.1 | 1.0 | 20.3 | -2.1
Cc1cc(C(=O)COC(=O)c2ccc([N+](=O)[O-])o2)c(C)n1CC1CCCO1 (configuration not stated) | 1.3 | -2.0 | -0.5 | 11.5
CCN(CC)C(=O)c1sc2nc(Cc3ccccc3)[nH]c(=O)c2c1C | -14.9 | 1.7 | 0.8 | 0.3
O=C(Nc1nc(-c2ccccn2)cs1)c1ccc2c(c1)OCCO2 | -83.5 | 5.0 | 0.4 | 49.7*
O=C(NCc1ccccc1)C1Cc2c(-c3ccc(Cl)cc3)ccnc2O1 (configuration not stated) | -46.3 | 9.2* | 5.6 | /
O=C(CNc1ccc(F)cc1Cl)Nc1cccc(S(=O)(=O)N2CCCCC2)c1 | 0.4 | 2.4 | -3.5 | -1.4
CCc1cc(C(=O)Nc2nc(-c3ccccn3)cs2)sc1C | -38.1 | 1.5 | 0.2 | 65.3*
O=C(Cn1cnc([N+](=O)[O-])n1)N/N=C/c1ccc(O)cc1O | / | 2.9 | / | 63.5*
NC(=S)N/N=C/c1ccccc1O | 1.9 | 4.2 | 0.8 | 72.6*
C[C@@H]1CN([C@H](C)CO)C(=O)c2cc(NS(=O)(=O)c3ccc(Cl)cc3)ccc2O[C@@H]1CN(C)Cc1ccc(C(=O)Nc2ccccc2N)cc1 | 96.8* | 4.3 | -0.6 | 1.3
C[C@H]1CCCCO[C@H](CN(C)S(=O)(=O)c2ccc(Cl)cc2)[C@@H](C)CN([C@@H](C)CO)C(=O)c2cc(NS(=O)(=O)c3ccccc3)ccc2O1 | / | 0.2 | / | /
CCCCc1c(O)nc(SCC(=O)NCC2CCCO2)[nH]c1=O (configuration not stated) | 93.6* | / | 2.7 | -4.0
NC(=O)c1ccnc2c(O)cccc12 | 11.2 | 1.6 | 4.3 | 72.9*
CC(C)NC(=O)N[C@H]1CC[C@@H](CCNS(=O)(=O)c2ccc(F)cc2)O[C@@H]1CO | -3.3 | 1.5 | 1.0 | 4.4
CC(C)C12CN3CC(C(C)C)(CN(C1)C31C(=O)Nc3ccccc31)C2=O (configuration not stated) | 90.0* | / | -3.3 | -1.7
COc1cccc(S(=O)(=O)N2CC[C@H]3[C@@H](CO)N(C)c4ccc(C#Cc5ccc(F)cc5)cc4[C@H]32)c1 | 8.7 | 1.6 | 5.9 | -13.0
O=C(CSc1nnc(CNC(=O)c2ccc(F)cc2)o1)NCc1ccccc1 | / | -1.9 | 0.4 | -2.1
CC(C)NC(=O)NC(=O)COC(=O)c1ccc(OC(F)(F)F)cc1 | / | / | -0.7 | -8.8
Cc1ccc(-c2nc3ncccc3o2)cc1N | 6.7 | -1.9 | 0.1 | 0.7
SMILES | C2C12 statin | F508del corr | PglD inh | ARNT TACC3 PPI
O=C(COc1ccccc1)N1CCN(c2nnc(-c3ccccc3)c3ccccc23)CC1 | 79.2* | / | -9.1 | 10.5
COc1ccc(C2C(Oc3ccccc3)C(=O)N2c2cc(C)ccc2C)cc1OC (configuration not stated) | 73.0* | / | 0.1 | 7.1
O=C(Nc1nnc(C2=COCCO2)o1)c1cccc(F)c1 | 6.8 | 1.1 | -0.3 | 39.5
CC(=O)c1ccc(NC(=O)COC(=O)c2c3c(nc4ccccc24)/C(=C\c2cccs2)CCC3)cc1 | / | 9.1* | / | -3.8
CC(=O)C[C@@H](O)CC(=O)[C@@H]1OC(=O)CCCCC/C=C/Cc2ccccc21 | 92.2* | 1.1 | -1.7 | -1.5
CNC[C@@H]1Oc2cc(C#CCC(C)C)ccc2S(=O)(=O)N([C@@H](C)CO)C[C@H]1C | -51.1 | -0.9 | -0.4 | -2.4
CN1c2ccc(-c3ccc(F)cc3)cc2[C@H]2[C@H](CCN2S(=O)(=O)c2cccc(F)c2)[C@@H]1CO | 0.8 | 13.6* | -1.0 | 1.8
O=C(NCCCN1CCC(Cc2ccccc2)CC1)C1CCN(S(=O)(=O)N2CCOCC2)CC1 | 90.0* | / | -4.9 | -3.2
CN(C)C(=O)c1ccc(-c2ccc([C@@H]3[C@H]4CN(C(=O)C5CCC5)CCCCN4[C@H]3CO)cc2)cc1 | / | -2.7 | 4.4 | -3.1
C[C@H](CO)N1C[C@H](C)[C@H](CN(C)S(=O)(=O)CC(F)(F)F)OCc2ccccc2-c2c(n(C)c3ccccc23)C1=O | 7.3 | -2.9 | -0.2 | -6.0
CCCCOc1ccc(C(=O)NNC(=S)NC(=O)CC)cc1 | / | / | / | 3.2
CCOc1ccc(-c2nc(CSCC(=O)NCc3ccco3)c(C)o2)cc1 | 110.9* | / | 3.0 | -8.1
CSCc1cc(N(C)c2ccccc2)nc(-c2ccccn2)n1 | 9.4 | 3.3 | -2.4 | 60.8*
CCOc1ccc2ncc(S(=O)(=O)c3ccccc3)c(N3CCN(c4ccccc4)CC3)c2c1 | 18.3 | -3.4 | / | 2.5
O=C(O)c1ccc2c(c1)C(=O)N(CCC1=CCCCC1)C2=O | -9.3 | / | 2.4 | -13.1
C[C@@H]1CN([C@@H](C)CO)C(=O)c2cc(-c3ccncc3)cnc2O[C@H]1CN(C)Cc1cccnc1 | -4.9 | -2.5 | 0.5 | -2.1
O=C(COc1ccc(F)cc1Cl)Nc1cccc(S(=O)(=O)N2CCCCCC2)c1 | 3.6 | 8.8* | -4.2 | -5.4
O=C(NC(=S)Nc1nc(-c2ccc(Br)cc2)cs1)c1cccnc1 | 253.6* | / | / | -6.3
CCCCCC/C=N/Nc1nnc(Cc2ccc(OC)c(OC)c2)c(=O)[nH]1 | -15.5 | 3.6 | 1.0 | 54.0*
Oc1c(C(Nc2ccccn2)c2ccccn2)ccc2cccnc12 (configuration not stated) | / | / | -0.2 | /
COc1ccc(C=Nc2cccnc2N)cc1 | -1.2 | / | 4.1 | 28.4*
C[C@H](CO)N1C[C@H](C)[C@@H](CN(C)Cc2ccc(C(F)(F)F)cc2)OCCCC[C@H](C)Oc2ccc(NC(=O)c3ccccc3)cc2C1=O | / | 0.0 | 0.1 | -5.3
